Results from publication PMC7862700, “An all-to-all approach to the identification of sequence-specific readers for epigenetic DNA modifications on cytosine”.

Key:
Experiment in all cases: DAPPL (digital affinity profiling via proximity ligation, sequencing); 10 mM Tris-HCl pH 7.5, 50 mM NaCl, 1 mM DTT, 4% glycerol, room temperature, 30 min; GST-TFs on glutathione beads, 16-mer random dsDNA library, 0.1% formaldehyde crosslink after washing; high values mean tight binding
Conditions in all cases: protein: recombinant; tags: N-terminal GST; dsDNA, one strand shown
FLI1 = molecular target: T1, FLI1 (Homo sapiens, UniProt Q01543 1-452)
T1 sequence: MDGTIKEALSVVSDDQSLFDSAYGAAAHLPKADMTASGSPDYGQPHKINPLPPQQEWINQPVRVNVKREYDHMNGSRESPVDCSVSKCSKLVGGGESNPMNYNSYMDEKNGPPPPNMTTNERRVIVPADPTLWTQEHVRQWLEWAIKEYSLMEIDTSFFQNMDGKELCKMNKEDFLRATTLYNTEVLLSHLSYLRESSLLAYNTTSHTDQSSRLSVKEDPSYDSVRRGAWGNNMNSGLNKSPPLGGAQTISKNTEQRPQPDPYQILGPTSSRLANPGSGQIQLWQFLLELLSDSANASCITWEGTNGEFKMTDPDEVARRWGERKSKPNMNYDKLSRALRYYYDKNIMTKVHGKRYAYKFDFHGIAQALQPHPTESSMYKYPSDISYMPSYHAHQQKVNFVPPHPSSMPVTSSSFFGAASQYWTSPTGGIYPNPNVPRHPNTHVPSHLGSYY
Procedure, shortened: (§1)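 Binding signal is each hexamer's read frequency for a factor divided by its frequency in the tag-only sample. The factors were GST-fused human transcription factors from yeast, captured on glutathione beads, DNA-barcoded and pooled with that sample. Pools were incubated with 200 nmole of a random double-stranded 16-mer DNA library in Tris/NaCl/DTT/glycerol buffer at room temperature for 30 min, then washed, crosslinked with 0.1% formaldehyde, proximity-ligated with BsaI/T4 ligase (1 h, 37 °C), PCR-amplified and sequenced on an Illumina NextSeq500.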

ELK1 = molecular target: T2, ELK1 (Homo sapiens, UniProt P19419 1-428)
T2 sequence: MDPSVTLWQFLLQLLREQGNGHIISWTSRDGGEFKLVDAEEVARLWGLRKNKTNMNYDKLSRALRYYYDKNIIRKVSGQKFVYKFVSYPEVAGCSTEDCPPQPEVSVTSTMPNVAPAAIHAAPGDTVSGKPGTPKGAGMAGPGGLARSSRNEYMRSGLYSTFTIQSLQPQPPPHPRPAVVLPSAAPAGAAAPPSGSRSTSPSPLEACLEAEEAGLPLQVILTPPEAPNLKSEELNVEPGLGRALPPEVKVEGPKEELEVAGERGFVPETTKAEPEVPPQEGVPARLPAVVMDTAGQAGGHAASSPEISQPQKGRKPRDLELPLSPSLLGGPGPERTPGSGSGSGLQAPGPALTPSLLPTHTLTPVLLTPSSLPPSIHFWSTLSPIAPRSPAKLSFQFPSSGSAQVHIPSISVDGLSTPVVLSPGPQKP
Procedure, shortened: as §1

GABPA = molecular target: T3, GABPA (Homo sapiens, UniProt Q06546 1-454)
T3 sequence: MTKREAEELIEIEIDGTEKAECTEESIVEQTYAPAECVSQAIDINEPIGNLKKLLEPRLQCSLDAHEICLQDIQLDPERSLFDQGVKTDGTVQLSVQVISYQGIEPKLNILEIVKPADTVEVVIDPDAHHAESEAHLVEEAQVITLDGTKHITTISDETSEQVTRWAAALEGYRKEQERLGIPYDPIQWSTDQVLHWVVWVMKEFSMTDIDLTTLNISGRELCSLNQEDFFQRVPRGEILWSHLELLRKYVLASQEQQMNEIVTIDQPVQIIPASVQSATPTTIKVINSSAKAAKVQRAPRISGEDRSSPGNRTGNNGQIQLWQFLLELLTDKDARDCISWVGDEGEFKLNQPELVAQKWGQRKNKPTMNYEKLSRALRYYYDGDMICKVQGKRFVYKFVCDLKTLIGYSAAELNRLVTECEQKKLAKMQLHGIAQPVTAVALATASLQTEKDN
Procedure, shortened: as §1

ERG = molecular target: T4, ERG (Homo sapiens, UniProt P11308 1-479)
T4 sequence: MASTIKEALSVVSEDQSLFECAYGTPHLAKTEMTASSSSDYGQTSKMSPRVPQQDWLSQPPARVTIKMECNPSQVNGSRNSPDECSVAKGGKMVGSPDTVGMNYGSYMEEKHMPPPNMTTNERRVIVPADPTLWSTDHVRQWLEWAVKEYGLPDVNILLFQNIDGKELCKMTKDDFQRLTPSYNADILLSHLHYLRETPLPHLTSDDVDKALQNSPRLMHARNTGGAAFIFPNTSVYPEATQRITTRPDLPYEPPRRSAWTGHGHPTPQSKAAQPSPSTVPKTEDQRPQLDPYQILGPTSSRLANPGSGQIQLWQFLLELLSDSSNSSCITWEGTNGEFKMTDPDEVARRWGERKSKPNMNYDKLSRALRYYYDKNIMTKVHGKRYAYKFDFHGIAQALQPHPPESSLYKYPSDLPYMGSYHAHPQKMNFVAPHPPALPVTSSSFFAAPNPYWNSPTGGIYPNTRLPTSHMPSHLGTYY
Procedure, shortened: as §1

ELF1 = ELF1 (Homo sapiens, UniProt P32519 1-619)
Procedure, shortened: as §1

EHF = molecular target: T5, EHF (Homo sapiens, UniProt Q9NZC4 1-300)
T5 sequence: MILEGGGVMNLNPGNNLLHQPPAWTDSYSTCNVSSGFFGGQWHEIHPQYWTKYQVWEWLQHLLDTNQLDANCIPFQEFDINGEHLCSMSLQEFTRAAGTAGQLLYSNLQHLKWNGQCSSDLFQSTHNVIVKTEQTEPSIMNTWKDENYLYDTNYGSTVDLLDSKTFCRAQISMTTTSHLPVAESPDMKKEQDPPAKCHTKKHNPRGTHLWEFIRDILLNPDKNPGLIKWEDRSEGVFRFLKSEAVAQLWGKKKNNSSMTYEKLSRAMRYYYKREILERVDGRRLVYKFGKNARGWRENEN
Procedure, shortened: as §1

SPI1 = SPI1 (Homo sapiens, UniProt P17947 1-270)
Procedure, shortened: as §1

SPIB = SPIB (Homo sapiens, UniProt Q01892 1-262)
Procedure, shortened: as §1

FEV = molecular target: T6, FEV (Homo sapiens, UniProt Q99581 1-238)
T6 sequence: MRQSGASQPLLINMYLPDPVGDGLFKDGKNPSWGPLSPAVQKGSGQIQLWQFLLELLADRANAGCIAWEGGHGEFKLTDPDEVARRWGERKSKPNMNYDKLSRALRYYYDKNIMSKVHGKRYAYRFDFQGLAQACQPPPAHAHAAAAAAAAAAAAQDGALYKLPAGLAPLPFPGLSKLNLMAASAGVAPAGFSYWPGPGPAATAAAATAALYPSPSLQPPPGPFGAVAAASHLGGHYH
Procedure, shortened: as §1

ETV5 = ETV5 (Homo sapiens, UniProt P41161 1-510)
Procedure, shortened: as §1

ELF4 = ELF4 (Homo sapiens, UniProt Q99607 1-663)
Procedure, shortened: as §1

ETV2 = molecular target: T7, ETV2 (Homo sapiens, UniProt O00321 1-342)
T7 sequence: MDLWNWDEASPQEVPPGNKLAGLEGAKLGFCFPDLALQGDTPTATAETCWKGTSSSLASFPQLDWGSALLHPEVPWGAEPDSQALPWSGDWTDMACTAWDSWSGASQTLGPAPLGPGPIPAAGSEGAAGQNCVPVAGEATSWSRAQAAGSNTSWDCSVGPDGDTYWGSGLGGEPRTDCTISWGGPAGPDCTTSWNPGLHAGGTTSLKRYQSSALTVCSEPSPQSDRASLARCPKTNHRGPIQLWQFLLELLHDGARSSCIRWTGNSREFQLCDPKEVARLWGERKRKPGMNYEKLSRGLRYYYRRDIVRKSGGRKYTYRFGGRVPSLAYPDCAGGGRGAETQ
Procedure, shortened: as §1

ETV1 = ETV1 (Homo sapiens, UniProt P50549 1-477)
Procedure, shortened: as §1

ERF = molecular target: T8, ERF (Homo sapiens, UniProt P50548 1-548)
T8 sequence: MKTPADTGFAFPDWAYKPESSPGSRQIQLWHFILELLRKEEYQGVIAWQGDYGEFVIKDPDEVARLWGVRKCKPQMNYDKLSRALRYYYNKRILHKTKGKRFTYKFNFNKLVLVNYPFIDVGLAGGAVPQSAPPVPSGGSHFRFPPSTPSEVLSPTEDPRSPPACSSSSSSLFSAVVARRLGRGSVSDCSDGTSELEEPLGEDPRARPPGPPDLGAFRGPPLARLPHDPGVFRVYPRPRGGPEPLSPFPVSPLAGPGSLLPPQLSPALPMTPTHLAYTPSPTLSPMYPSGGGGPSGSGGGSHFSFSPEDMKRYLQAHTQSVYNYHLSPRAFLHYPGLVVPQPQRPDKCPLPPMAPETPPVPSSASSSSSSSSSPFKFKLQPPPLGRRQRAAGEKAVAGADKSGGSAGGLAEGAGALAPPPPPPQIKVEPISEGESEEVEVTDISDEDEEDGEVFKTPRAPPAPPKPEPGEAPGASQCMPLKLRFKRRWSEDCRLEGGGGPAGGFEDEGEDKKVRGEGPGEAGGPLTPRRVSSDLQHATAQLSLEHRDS
Procedure, shortened: as §1

ETV3L = molecular target: T9, ETV3L (Homo sapiens, UniProt Q6ZN32 1-361)
T9 sequence: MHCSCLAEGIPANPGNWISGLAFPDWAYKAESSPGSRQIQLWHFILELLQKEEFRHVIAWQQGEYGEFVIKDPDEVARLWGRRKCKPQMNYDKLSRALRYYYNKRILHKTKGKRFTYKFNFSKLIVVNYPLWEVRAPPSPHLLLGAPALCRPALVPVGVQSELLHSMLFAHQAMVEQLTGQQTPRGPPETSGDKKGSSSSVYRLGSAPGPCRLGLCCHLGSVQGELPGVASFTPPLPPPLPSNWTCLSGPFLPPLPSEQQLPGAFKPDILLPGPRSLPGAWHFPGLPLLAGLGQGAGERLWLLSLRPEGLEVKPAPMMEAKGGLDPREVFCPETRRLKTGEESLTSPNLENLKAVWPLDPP
Procedure, shortened: as §1

ETS2 = molecular target: T10, ETS2 (Homo sapiens, UniProt P15036 1-469)
T10 sequence: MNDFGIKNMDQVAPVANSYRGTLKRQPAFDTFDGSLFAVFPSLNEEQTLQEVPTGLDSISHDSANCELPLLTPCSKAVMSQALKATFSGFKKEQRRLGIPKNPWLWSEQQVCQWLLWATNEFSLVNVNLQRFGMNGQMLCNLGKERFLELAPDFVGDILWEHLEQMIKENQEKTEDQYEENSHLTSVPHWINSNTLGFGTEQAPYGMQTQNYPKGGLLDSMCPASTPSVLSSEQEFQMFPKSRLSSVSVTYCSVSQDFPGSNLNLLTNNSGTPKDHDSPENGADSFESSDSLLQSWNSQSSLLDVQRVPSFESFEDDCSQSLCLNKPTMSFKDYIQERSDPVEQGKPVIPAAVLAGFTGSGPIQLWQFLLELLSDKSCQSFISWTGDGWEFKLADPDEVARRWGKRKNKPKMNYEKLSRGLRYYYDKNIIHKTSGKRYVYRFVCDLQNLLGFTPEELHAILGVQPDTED
Procedure, shortened: as §1

ETV7 = molecular target: T11, ETV7 (Homo sapiens, UniProt Q9Y603 1-341)
T11 sequence: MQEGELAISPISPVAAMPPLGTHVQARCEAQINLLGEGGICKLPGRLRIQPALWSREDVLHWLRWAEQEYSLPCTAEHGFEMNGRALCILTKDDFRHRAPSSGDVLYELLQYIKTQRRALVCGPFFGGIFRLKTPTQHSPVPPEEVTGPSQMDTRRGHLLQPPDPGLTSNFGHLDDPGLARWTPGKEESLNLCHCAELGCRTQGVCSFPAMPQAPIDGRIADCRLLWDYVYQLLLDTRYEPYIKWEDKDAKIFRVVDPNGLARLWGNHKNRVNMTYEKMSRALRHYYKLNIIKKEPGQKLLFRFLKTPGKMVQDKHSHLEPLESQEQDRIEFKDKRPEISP
Procedure, shortened: as §1

ETV3 = molecular target: T12, ETV3 (Homo sapiens, UniProt P41162-2 1-143)
T12 sequence: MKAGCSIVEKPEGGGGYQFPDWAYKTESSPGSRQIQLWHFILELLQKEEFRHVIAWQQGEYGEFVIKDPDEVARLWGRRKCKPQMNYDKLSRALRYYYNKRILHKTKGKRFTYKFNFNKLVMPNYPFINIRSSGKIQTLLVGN
Procedure, shortened: as §1

ETV6 = ETV6 (Homo sapiens, UniProt P41212 1-452)
Procedure, shortened: as §1

Chain of ELF4 (Q99607 whole entry): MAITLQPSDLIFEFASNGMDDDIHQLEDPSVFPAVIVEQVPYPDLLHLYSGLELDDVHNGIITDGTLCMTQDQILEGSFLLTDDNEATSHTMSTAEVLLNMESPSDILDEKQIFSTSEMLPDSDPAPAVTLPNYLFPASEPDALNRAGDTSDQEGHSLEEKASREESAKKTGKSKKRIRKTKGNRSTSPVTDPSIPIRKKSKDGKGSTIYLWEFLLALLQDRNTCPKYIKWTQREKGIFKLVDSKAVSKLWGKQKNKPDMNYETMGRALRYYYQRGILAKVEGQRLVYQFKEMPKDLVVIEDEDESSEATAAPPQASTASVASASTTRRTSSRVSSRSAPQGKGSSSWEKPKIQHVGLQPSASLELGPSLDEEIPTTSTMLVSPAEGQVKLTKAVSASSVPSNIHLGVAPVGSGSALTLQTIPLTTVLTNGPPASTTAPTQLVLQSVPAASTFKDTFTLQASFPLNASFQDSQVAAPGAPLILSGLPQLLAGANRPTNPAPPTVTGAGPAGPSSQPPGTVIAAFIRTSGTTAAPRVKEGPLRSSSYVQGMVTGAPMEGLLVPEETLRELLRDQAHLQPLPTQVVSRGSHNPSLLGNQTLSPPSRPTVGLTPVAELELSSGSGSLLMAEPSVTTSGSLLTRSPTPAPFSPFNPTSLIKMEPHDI
Chain of ELF1 (P32519 whole entry): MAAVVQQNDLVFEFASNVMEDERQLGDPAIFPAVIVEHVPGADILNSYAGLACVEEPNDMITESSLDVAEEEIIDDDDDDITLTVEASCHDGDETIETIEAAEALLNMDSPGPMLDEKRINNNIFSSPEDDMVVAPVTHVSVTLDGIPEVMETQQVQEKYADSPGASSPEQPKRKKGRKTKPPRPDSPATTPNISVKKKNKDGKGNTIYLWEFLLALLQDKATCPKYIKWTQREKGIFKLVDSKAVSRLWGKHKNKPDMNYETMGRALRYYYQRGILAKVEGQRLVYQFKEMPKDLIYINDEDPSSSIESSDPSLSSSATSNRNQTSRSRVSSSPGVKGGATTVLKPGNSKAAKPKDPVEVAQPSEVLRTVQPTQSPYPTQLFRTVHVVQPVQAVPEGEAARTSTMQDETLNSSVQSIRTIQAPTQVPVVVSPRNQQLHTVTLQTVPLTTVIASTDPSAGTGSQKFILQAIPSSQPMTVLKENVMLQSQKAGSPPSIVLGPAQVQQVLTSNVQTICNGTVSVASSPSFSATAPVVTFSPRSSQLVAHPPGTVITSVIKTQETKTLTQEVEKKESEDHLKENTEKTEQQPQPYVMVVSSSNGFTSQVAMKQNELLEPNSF
Chain of ETV5 (P41161 whole entry): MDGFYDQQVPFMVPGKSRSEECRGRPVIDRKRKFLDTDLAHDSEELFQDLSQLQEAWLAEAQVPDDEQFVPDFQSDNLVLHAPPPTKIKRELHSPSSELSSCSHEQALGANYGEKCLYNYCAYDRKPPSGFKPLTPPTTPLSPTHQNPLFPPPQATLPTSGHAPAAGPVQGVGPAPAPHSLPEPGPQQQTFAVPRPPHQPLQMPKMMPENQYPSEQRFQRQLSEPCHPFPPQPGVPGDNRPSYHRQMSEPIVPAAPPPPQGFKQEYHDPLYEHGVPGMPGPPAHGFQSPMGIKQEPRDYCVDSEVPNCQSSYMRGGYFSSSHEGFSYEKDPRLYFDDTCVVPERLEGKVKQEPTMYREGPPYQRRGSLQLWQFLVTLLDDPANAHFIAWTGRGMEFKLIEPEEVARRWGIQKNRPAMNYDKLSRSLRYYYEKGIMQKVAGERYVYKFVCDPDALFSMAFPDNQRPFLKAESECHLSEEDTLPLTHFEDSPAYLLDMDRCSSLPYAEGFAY
Chain of SPIB (Q01892 whole entry): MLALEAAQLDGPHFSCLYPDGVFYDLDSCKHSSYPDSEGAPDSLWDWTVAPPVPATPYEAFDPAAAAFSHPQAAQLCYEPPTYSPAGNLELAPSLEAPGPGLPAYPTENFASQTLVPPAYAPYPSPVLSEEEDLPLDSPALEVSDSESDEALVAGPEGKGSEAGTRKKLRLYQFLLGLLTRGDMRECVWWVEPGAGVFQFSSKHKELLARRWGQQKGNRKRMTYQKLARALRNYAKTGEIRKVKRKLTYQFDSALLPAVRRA
Chain of ETV1 (P50549 whole entry): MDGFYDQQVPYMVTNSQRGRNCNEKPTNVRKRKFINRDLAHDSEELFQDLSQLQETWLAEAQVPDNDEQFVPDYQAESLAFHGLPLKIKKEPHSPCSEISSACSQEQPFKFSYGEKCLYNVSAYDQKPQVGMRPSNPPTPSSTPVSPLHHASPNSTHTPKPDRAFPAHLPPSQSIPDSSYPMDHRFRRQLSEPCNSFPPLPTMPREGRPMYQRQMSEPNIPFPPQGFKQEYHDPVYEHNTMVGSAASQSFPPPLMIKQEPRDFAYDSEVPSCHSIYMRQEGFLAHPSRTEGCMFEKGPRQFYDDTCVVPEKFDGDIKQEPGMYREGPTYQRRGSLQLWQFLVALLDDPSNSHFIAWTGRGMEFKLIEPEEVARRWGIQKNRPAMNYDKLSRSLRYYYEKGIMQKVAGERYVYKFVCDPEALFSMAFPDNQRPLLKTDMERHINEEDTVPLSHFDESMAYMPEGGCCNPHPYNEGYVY
Chain of ETV6 (P41212 whole entry): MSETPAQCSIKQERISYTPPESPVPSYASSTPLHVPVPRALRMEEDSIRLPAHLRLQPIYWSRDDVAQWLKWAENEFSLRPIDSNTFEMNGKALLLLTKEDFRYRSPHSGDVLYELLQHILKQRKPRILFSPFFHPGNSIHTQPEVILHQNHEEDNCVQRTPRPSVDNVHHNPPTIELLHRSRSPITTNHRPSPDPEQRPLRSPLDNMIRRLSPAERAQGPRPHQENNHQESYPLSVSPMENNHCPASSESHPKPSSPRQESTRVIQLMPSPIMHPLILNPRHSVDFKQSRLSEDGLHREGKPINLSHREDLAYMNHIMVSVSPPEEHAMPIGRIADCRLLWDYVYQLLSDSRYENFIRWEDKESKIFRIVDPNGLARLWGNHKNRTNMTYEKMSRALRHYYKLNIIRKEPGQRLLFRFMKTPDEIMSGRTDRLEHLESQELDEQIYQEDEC

TGGGGT was tested. Which binding signal (FLI1) did it give?
Its binding signal is 1.02 fold enrichment (6-mer frequency, TF over GST control).

What about the binding signal (ELK1) of the same sequence?
The binding signal was 1.05 fold enrichment (6-mer frequency, TF over GST control).

What about the binding signal (GABPA) of the same sequence?
The binding signal was 1.12 fold enrichment (6-mer frequency, TF over GST control).

What about the binding signal (ERG) of the same sequence?
Its binding signal is 1.1 fold enrichment (6-mer frequency, TF over GST control).

And the binding signal (ELF1)?
Its binding signal is 1.09 fold enrichment (6-mer frequency, TF over GST control).

What about the binding signal (EHF) of the same sequence?
The binding signal was 1.03 fold enrichment (6-mer frequency, TF over GST control).

What about the binding signal (SPI1) of the same sequence?
Its binding signal is 1.04 fold enrichment (6-mer frequency, TF over GST control).

What about the binding signal (SPIB) of the same sequence?
The binding signal was 1.09 fold enrichment (6-mer frequency, TF over GST control).

And the binding signal (FEV)?
Its binding signal is 1.02 fold enrichment (6-mer frequency, TF over GST control).

And the binding signal (ETV5)?
The binding signal was 1.13 fold enrichment (6-mer frequency, TF over GST control).

And the binding signal (ELF4)?
Its binding signal is 1.08 fold enrichment (6-mer frequency, TF over GST control).

And the binding signal (ETV2)?
The binding signal was 1.08 fold enrichment (6-mer frequency, TF over GST control).

What about the binding signal (ETV1) of the same sequence?
Its binding signal is 1.14 fold enrichment (6-mer frequency, TF over GST control).

What about the binding signal (ERF) of the same sequence?
Its binding signal is 1.02 fold enrichment (6-mer frequency, TF over GST control).

And the binding signal (ETV3L)?
The binding signal was 1.2 fold enrichment (6-mer frequency, TF over GST control).

What about the binding signal (ETS2) of the same sequence?
The binding signal was 1.2 fold enrichment (6-mer frequency, TF over GST control).

What about the binding signal (ETV7) of the same sequence?
The binding signal was 1.05 fold enrichment (6-mer frequency, TF over GST control).

What about the binding signal (ETV3) of the same sequence?
Its binding signal is 1.14 fold enrichment (6-mer frequency, TF over GST control).

And the binding signal (ETV6)?
The binding signal was 1.09 fold enrichment (6-mer frequency, TF over GST control).
